Records with an inconclusive call do not appear. Where a call stands in place of a potency, no number is given. Unmarked numbers belong to inactive results. Active and inactive are the calls of the source. Calls come from the whole dose curve; as a rule, active = well fitted inhibition curve with a large enough effect in the repeat runs; inconclusive = weak or mixed curves; inactive = flat fitted curve, though single readings scatter.
Molecular target: Luciferin 4-monooxygenase (Photinus pyralis) (UniProt P08659)
Sequence (P08659 whole entry, looked up): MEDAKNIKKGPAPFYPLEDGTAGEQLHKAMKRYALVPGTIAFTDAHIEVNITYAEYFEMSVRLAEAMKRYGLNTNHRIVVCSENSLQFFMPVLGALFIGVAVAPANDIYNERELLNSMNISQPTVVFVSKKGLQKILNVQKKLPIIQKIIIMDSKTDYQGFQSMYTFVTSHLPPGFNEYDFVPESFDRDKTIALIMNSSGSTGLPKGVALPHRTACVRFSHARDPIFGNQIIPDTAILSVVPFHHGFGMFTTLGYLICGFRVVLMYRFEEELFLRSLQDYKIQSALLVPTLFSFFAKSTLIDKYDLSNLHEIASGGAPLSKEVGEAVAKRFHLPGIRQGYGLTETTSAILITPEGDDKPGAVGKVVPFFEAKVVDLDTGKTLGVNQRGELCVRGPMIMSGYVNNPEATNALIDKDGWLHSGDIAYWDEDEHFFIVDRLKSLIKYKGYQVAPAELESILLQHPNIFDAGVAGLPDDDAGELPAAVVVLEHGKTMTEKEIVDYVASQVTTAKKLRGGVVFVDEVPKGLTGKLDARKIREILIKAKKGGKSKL
Experiment: qHTS assay to identify small molecule inhibitors of firefly luciferase (AID 1224835); note: nearly all actives have a fitted effect of over 25% in size
Conditions: purified P. pyralis luciferase, luminescence inhibition; series mostly up to 115 µM
Source text: U.S. Tox21 Program National Center for Advancing Translational Sciences [NCATS] NIH Chemical Genomics Center [NCGC] U.S. Environmental Protection Agency [EPA] National Institutes of Environmental Health Sciences [NIEHS] National Toxicology Program [NTP] U.S. Food and Drug Administration [FDA] Tox21 Assay Overview: Firefly (Photinus pyralis) luciferase is one of the most commonly used transcriptional reporters. Firefly luciferase reporter-gene assays are generally considered one of the most sensitive assay types (Wood, 1995; Wood, 1998). However, it was initially observed, in 1991, by Thompson et al., that compounds that resemble the substrates of firefly luciferase (FLuc) can act as competitive inhibitors of the enzyme, and that these compounds, upon interaction with luciferase in the cell, can actually stabilize the protein and increase its half-life. Previous profiling work by other groups to determine the prevalence of compounds that affect FLuc enzymatic activity (PubChem AID 411) identified that ~3% of the MLSMR library (then at ~72K) inhibited FLuc. […] Thus the Tox21 10K library is profiled for activity against FLuc using a biochemical assay of purified FLuc and KM concentrations of FLuc substrates (D-luciferin and ATP).
These assay plates were then treated with 23nL of compound or DMSO using a Kalypsys pin tool, which allows for delivery of a 6-point interplate titration of each compound to the assay plate (quantitative HTS.) 1 uL of firefly luciferase mix (containing 50 mM Tris acetate, pH 7.6, 0.04 uM P. pyralis luciferase, 0.01% Tween, 0.05% BSA and dH2O) was then delivered by FRD to each well. Luciferase activity was then measured using a ViewLux CCD imager.

Compound	activity change, negative = inhibition	Potency
CC(C)(C)CC(C)(C)c1ccc(Nc2ccc(C(C)(C)CC(C)(C)C)cc2)cc1	-2.16% [at 10.5 µM]	
Oc1ccccc1O		inactive
c1cnccn1		inactive
COCCOc1cc2cc(C(=O)NC3CCN(C(C)C)CC3)n(CC(=O)Nc3ccc(Cl)cn3)c2cn1		inactive
Cc1cc(C(C#N)c2ccc(Cl)cc2)c(Cl)cc1NC(=O)c1cc(I)cc(I)c1O (stereo not given)		inactive
Cc1c(F)c(N2CCNC(C)C2)cc2c1c(=O)c(C(=O)O)cn2C1CC1 (stereo not given)		inactive
O=[N+]([O-])c1ccc(O)cc1C(F)(F)F		inactive
Nc1nc(-c2ccccc2)cs1		31.6 µM (active)
C[C@@H](O)[C@H](N)C(=O)O	1.37% [at 23.6 µM]	
CCn1c2ccccc2c2cc([N+](=O)[O-])ccc21		inactive
COc1ccc2c(c1)c(CC(=O)OC/C=C(\C)CC/C=C(\C)CCC=C(C)C)c(C)n2C(=O)c1ccc(Cl)cc1		inactive
CN(C)CCN1CCN(c2cccc(Cl)c2)C1=O		inactive
NC[C@H]1O[C@H](O[C@H]2[C@H](O[C@@H]3O[C@H](CO)[C@@H](O)[C@H]3O)C(O)[C@H](N)C[C@@H]2N)[C@H](N)[C@@H](O)[C@@H]1O (stereo not given in full)	6.81% [at 10.5 µM]	
CCCCCCCCCCOC(=O)c1ccccc1C(=O)OCCCCCCCC		inactive
O=S(=O)(O)c1ccc(N=Nc2c(O)ccc3ccccc23)cc1		35.6 µM (active)
CC[C@H](C)COC(=O)/C=C/c1ccc(N=Cc2ccc(OC)cc2)cc1		4.47 µM (active)
O=C(O)c1cc(=O)c2ccccc2o1		inactive
O=[N+]([O-])c1cccc(C(F)(F)F)c1		inactive
CCC(=O)OC(=O)CC		inactive
C=Cc1ccccc1C=C		inactive

Compound	activity change, negative = inhibition	Potency
CCC(C)(CCC(C)C)C(=O)[O][Sn]([CH3])([CH3])[O]C(=O)C(C)(CC)CCC(C)C (stereo not given)		inactive
O=C1CCCCCCCCCCCCCCCO1		inactive
CCCCCC(C)OC(=O)COc1ccc(Cl)c2cccnc12 (stereo not given)		inactive
CCOC(=O)NNc1ccc(N(CC)CC(C)O)nn1 (stereo not given)		inactive
OC/C=C/CO		inactive
CC[N+](CC)(CC)CCOC(=O)C(C1CCCC1)C1CCCC1		inactive
Cc1ccc(O)c(N)c1		31.8 µM (active)
CNC(=O)c1ccccc1Sc1ccc2c(/C=C/c3ccccn3)n[nH]c2c1		0.871 µM (active)
CCCCC(CC)COC(=O)CCCCC(=O)OCc1ccccc1 (stereo not given)		inactive
CC1(C)CCC[C@]2(C)[C@H]3CCO[C@]3(C)CC[C@@H]12		inactive
CCc1ccc(Br)cc1		inactive
C#C[C@]1(O)CC[C@H]2[C@@H]3[C@H](C)CC4=C(CCC(=O)C4)[C@H]3CC[C@@]21C		inactive
O=C(O)CCN(C1(C(=O)NO)CCCC1)S(=O)(=O)c1ccc(Oc2ccc(F)cc2)cc1		inactive
CCCCCCCCCCCCCCCC[N+](C)(C)CC		inactive
c1ccsc1		inactive
CCCC1CCC(=O)CC1		inactive
FC(F)(F)c1cccc(Cl)c1		inactive
Oc1c(I)cc(Cl)c2cccnc12		inactive
OCCN1CCN(CCCN2c3ccccc3Sc3ccc(C(F)(F)F)cc32)CC1		inactive
O=C(Oc1ccccc1)Oc1ccccc1		31.6 µM (active)

From PubChem BioAssay (Tox21)
